For some of these results: Entries with a potency or affinity are not part of this list.
Columns and labels:
Design in all cases: scale not given: direction of the effect not stated beside the values
[1] = biological target: Protein translocase subunit SecA (Escherichia coli (strain K12)) (UniProt P10408); assay: Assay to Identify E. coli SecA ATPase Inhibitors; assay type: functional; conditions: 30 µM
[2] = biological target: T1, Ubiquitin-activating enzyme e1, putative (Leishmania donovani (strain BPK282A1)) (UniProt E9BSI1); assay: Leishmania donovani Ubiquitin Activating Enzyme (LdE1); assay type: functional; conditions: 30 µM
T1 sequence (whole entry): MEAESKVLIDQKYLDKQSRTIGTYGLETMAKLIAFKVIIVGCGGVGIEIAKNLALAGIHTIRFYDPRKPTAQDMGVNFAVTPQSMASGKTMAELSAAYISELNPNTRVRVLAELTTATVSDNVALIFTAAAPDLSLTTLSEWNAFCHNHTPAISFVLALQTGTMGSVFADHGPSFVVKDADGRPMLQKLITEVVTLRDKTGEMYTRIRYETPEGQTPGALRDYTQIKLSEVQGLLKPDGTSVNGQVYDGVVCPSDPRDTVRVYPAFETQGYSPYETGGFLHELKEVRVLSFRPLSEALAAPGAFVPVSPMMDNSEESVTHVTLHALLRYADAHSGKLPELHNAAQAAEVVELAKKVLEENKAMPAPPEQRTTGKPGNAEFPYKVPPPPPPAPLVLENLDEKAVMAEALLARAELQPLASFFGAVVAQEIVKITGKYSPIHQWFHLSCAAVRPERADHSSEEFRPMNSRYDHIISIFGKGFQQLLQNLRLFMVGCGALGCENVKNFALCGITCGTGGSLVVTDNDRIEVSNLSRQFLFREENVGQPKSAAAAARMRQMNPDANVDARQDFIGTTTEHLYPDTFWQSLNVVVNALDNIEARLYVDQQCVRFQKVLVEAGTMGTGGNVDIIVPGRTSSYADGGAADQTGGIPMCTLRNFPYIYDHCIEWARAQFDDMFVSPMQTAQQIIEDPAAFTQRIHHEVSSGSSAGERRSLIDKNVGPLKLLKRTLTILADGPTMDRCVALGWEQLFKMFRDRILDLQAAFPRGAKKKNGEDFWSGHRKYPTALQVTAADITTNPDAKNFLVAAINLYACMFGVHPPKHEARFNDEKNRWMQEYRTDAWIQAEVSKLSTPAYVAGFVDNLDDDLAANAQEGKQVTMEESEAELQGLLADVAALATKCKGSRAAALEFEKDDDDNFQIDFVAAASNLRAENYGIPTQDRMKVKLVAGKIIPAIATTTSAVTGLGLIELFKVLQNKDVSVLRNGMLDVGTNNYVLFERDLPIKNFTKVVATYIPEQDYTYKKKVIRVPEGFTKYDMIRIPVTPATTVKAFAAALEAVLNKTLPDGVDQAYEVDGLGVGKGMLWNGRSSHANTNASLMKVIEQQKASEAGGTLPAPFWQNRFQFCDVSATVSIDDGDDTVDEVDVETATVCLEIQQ

[3] = biological target: AMP-activated protein kinase, AMPK (Homo sapiens) (UniProt P54646+O43741+P54619+Q9UGJ0+Q9Y478+Q13131+Q9UGI9); assay: AMP-dependent Kinase enzyme assay. An in vitro enzyme assay that detects ADP turnover that is directly proportional to AMPK activity. This uses naive AMPK that is activated during the assay with MK-8722; assay type: functional; conditions: 30 µM
[4] = biological target: Sialic acid-binding Ig-like lectin 9 (Homo sapiens) (UniProt Q9Y336); assay: Hs-Siglec9 ALPHAscreen SOP 20170721; conditions: 10 µM
Sequence of Sialic acid-binding Ig-like lectin 9 (Homo sapiens) (Q9Y336 whole entry): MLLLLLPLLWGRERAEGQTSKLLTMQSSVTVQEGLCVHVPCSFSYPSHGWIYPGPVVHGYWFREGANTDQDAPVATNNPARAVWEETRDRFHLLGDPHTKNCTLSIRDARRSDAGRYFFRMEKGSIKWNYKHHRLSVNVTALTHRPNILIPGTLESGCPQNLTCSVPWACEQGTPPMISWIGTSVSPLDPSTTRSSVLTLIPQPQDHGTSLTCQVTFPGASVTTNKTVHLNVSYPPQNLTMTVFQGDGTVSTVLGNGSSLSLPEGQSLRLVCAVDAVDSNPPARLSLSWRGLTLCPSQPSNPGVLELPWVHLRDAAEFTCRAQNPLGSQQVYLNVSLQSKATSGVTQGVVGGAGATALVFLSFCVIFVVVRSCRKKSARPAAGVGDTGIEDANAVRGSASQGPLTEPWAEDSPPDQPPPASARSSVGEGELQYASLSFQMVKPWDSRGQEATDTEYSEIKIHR

Trypanosoma cruzi = assay: Trypanosoma cruzi phosphomannomutase and mannose-1-phosphate guanylyltransferase assay; assay type: functional; conditions: 10 µM
[5] = biological target: T2, Arginase-2, mitochondrial (Homo sapiens) (UniProt P78540); assay: in vitro enzyme assay to detect the production of urea directly proportional to the activity of Arginase II; assay type: functional; conditions: 33.3 µM; further: in the data most compounds retested in dose-response had high values
T2 sequence (whole entry): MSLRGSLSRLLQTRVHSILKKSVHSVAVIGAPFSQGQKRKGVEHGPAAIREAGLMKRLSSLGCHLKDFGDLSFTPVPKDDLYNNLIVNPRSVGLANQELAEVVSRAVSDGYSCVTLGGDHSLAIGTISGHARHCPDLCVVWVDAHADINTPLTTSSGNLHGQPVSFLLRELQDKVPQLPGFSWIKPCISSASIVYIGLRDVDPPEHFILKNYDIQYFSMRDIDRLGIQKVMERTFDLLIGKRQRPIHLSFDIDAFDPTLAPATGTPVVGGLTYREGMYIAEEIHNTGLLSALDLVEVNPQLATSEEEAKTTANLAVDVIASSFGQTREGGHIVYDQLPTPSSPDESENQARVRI

[6] = biological target: T3, Proteasome subunit beta (Trypanosoma cruzi) (UniProt O96673); assay: Trypanosoma cruzi proteasome chymotrypsin-like activity (TcProtChymo) assay.; further: in the data most compounds retested in dose-response had high values; assay type: functional; conditions: 9.37 µM
T3 sequence (whole entry): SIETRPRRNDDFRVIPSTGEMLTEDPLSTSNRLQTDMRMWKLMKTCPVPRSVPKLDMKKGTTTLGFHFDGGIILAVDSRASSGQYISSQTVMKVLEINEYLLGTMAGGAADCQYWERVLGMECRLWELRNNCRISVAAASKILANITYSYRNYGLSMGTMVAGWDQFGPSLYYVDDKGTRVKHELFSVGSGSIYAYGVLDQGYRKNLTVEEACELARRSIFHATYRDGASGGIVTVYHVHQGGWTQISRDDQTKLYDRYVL

Homo sapiens = organism: Homo sapiens; assay: To identify inhibition of the IFN signalling (Jak-Stat) pathway via expression of an eGFP reporter gene under the control of an IFN-stimulated response element (ISRE) containing MxA promoter.; assay type: functional; conditions: 30 µM
[7] = biological target: T4, Tyrosyl-tRNA synthetase, putative (Trypanosoma cruzi (strain CL Brener)) (UniProt Q4DSP6); assay: Trypanosoma cruzi tyrosyl tRNA synthetase (TcYRS) _High Tyrosine SOP; assay type: functional; conditions: 30 µM; further: in the data most compounds retested in dose-response had high values
T4 sequence (whole entry): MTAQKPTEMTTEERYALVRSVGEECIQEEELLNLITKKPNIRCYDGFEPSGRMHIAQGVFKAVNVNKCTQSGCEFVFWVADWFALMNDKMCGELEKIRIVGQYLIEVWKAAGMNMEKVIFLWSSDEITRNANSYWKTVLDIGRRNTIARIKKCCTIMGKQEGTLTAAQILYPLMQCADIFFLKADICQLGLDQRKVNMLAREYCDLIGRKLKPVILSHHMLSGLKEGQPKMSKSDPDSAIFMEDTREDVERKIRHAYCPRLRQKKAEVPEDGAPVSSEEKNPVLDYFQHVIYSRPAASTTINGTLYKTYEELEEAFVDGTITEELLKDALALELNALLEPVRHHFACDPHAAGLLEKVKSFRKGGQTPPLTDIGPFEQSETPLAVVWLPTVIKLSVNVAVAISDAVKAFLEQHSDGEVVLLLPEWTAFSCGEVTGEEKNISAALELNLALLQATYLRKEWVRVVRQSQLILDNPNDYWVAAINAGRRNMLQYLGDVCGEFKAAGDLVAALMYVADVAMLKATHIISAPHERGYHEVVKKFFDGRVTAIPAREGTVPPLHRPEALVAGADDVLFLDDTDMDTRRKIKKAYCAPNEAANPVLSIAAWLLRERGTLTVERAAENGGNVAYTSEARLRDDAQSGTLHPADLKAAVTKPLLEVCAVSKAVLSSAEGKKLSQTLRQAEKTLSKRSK

[8] = biological target: T4, Tyrosyl-tRNA synthetase, putative (Trypanosoma cruzi (strain CL Brener)); assay: Trypanosoma cruzi tyrosyl tRNA synthetase (TcYRS) SOP; assay type: functional; conditions: 30 µM
[9] = biological target: Chromo domain-containing protein 1 (Saccharomyces cerevisiae (strain ATCC 204508 / S288c) (Baker's yeast)) (UniProt P32657); assay: ScCHD-1 Enzyme Inhibition Assay; assay type: functional; conditions: 30 µM; further: in the data most compounds retested in dose-response had high values
Sequence of Chromo domain-containing protein 1 (Saccharomyces cerevisiae (strain ATCC 204508 / S288c) (Baker's yeast)) (P32657 whole entry, the tested form may be a part): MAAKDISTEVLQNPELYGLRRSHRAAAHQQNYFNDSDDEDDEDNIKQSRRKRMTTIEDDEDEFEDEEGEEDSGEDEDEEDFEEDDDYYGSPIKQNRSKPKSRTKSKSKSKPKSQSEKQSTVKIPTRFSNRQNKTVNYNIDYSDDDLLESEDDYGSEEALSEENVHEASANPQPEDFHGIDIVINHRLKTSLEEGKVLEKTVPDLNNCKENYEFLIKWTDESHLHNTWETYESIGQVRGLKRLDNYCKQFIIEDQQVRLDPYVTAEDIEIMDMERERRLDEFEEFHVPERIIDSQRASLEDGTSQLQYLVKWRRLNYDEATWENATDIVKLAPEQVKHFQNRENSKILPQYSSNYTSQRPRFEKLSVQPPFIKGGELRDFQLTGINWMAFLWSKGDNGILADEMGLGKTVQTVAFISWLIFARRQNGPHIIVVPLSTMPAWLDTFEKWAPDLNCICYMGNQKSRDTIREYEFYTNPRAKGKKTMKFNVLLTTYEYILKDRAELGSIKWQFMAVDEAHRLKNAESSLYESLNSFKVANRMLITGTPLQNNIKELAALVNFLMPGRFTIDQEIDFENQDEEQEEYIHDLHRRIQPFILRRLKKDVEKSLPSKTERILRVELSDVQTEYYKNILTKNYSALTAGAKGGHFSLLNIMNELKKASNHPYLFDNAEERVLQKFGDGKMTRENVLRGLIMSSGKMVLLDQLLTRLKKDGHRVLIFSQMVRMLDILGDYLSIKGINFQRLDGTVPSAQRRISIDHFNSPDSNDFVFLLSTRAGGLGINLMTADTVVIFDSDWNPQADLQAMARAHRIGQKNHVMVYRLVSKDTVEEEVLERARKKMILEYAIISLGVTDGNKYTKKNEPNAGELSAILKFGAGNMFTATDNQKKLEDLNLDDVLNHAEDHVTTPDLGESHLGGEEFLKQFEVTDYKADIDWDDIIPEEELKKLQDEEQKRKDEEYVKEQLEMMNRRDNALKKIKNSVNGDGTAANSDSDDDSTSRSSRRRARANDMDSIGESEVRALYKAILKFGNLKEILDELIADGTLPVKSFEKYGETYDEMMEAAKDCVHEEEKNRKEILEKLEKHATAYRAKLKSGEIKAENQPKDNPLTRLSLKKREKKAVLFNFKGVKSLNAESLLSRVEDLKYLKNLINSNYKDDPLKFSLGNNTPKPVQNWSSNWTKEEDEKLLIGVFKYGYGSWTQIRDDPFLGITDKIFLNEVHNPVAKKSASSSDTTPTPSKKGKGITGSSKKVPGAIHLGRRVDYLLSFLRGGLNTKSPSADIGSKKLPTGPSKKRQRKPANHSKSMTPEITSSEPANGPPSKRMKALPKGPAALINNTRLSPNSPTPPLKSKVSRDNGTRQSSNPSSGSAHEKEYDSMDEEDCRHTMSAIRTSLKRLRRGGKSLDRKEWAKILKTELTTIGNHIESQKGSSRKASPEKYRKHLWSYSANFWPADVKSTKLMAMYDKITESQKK

Sequence of Protein translocase subunit SecA (Escherichia coli (strain K12)) (P10408 whole entry): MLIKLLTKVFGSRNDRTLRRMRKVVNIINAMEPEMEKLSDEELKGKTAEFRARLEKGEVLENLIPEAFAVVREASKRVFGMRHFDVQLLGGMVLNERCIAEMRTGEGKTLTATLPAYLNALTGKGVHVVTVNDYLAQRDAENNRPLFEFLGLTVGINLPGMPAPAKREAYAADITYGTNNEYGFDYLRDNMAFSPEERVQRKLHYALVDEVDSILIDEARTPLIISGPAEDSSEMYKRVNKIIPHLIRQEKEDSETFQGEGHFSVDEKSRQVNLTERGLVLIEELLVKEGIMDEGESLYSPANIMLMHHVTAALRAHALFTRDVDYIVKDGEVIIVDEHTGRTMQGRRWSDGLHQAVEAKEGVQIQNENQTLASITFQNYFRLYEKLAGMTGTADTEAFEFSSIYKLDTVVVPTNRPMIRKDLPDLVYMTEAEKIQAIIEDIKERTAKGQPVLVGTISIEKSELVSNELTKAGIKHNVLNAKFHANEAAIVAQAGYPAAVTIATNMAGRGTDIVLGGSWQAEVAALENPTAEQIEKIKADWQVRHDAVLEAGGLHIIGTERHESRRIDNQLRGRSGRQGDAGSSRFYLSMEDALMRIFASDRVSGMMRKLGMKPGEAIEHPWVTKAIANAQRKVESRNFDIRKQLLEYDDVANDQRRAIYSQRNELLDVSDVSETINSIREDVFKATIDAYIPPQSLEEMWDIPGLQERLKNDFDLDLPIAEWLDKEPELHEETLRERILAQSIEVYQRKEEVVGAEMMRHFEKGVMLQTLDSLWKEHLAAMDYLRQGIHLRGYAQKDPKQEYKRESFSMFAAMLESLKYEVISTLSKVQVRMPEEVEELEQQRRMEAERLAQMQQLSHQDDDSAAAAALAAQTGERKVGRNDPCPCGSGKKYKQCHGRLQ

| SMILES | Percent Effect [1] | Percent Effect [2] | Percent Effect [3] | Percent Effect [4] | Percent Effect (Trypanosoma cruzi) | Percent Effect [5] | Percent Effect [6] | Percent Effect (Homo sapiens) | Percent Effect [7] | Percent Effect [8] | Percent Effect [9] |
| --- | --- | --- | --- | --- | --- | --- | --- | --- | --- | --- | --- |
| COc1cc(NC(=O)Cn2ccc3sc(C)cc3c2=O)cc(OC)c1 | 0.749% | 0% | 8.38% | 5.78% | -5.42% | 17.4% | 7.49% | 2.45% | 1.06% | 11.5% | -0.379% |
| Cc1ncsc1C(=O)NC1CCN(Cc2ccc(C#N)cc2)CC1 | -4.4% | 18.2% | 0.609% | 12.4% | 1.12% | -2.49% | 5.74% | 32.5% | 3.88% | 12.2% | -7.46% |
| CCn1c(C)nnc1CN(C)C1CCN(CCCOC)C1 (stereo not given) | -1.09% | 18.2% | -9.12% | 4.71% | 3.82% | 6.11% | 11.7% | -2.93% | 7.62% | 25.9% | -10.1% |
| Cc1n[nH]c(C2CN(CC(=O)NCc3ccco3)CCO2)n1 (stereo not given) | -7.98% | 0% | 3.1% | -5.39% | -5.36% | -2.6% | 6.8% | 24.6% | -1.64% | -3.7% | -2.33% |
| CCN1CCN(Cc2ccnc(-c3cccnc3)n2)CC1 | -8.52% | 20.3% | 0.102% | 1.94% | -0.79% | -1.62% | 15.3% | -6.28% | 4.3% | 16.9% | -29.4% |
| c1nc2c(c(C3CC3)n1)CCN(CC1CCOC1)CC2 (stereo not given) | -4.07% | 8.11% | 3.6% | -7.53% | 8.31% | 3.5% | 20.7% | 7.05% | 5.41% | 15.4% | -0.123% |
| O=C(NCCNc1ncccn1)C1CC(=O)N(CC(F)(F)F)C1 (stereo not given) | -0.757% | 16.2% | -5.02% | -3.51% | -7.26% | -4.81% | 5.59% | 16.5% | 9.36% | 13.6% | -6.16% |
| Cc1nc(N2CCN(C(=O)C3CC3)CC2)c2c(n1)c(C)nn2C | -1.08% | 6.67% | 0.162% | 0.614% | 3.73% | -4.75% | 10.2% | 18.7% | 6.35% | 12.8% | -11.8% |
| O=C(NCc1ccco1)[C@H]1C[C@H]2OCC[C@H]2N(C(=O)c2ccncc2)C1 | -2.12% | -2.67% | 11.1% | 21.8% | 0.193% | -50% | 7.18% | -21.2% | 3.12% | 2.5% | -1.86% |
| CC(C)c1nc2c(n1C)CCN(CC(=O)Nc1nccs1)C2 | -4.97% | 15.6% | 1.78% | -4.17% | -0.686% | 3.58% | 15.3% | -3.14% | 9.52% | 21.2% | -18% |
| Cc1ncsc1C(=O)NC1CCN(CCC(N)=O)CC1 | -5.32% | 15.6% | -3% | 11% | -2.62% | 0.356% | 4.56% | 4.69% | 4.85% | 9.76% | -1.54% |
| O=C(NCCCNCC1CNc2ccnn2C1)c1ccccc1 (stereo not given) | 0.663% | 2.7% | -9.29% | -3.11% | 0.193% | 4.29% | 16.6% | 9.18% | 5.82% | 14.6% | -3.29% |
| Cc1cc(C)n(-c2cncc(NCCNC(=O)CC3CCCC3)n2)n1 | -5.92% | 5.41% | 16.2% | 27.9% | 0.489% | 1.24% | 8.67% | -10.2% | 1.07% | 8.64% | -4.7% |
| CCOC(=O)[C@]12CCCN(Cc3nccs3)C[C@H]1CN(CCN(C)C)C2 | -2.1% | 13% | 1.26% | -3.57% | -0.493% | 7.1% | 16.2% | 8.87% | 2.12% | 8.97% | -10.9% |
| O=C(CCc1ccccc1)N1CCn2cc(Cn3cncn3)nc2C1 | -2.68% | 0% | 5.15% | 7.21% | -3.45% | -3.23% | 14.6% | 22.4% | 1.06% | -1.28% | 1.43% |
| CNC(=O)COc1ccc(CNCc2ccc(F)cc2F)cc1 | -3.24% | 6.94% | 7.47% | -14.2% | -5.93% | -1.32% | 18.6% | 6.07% | 4.21% | 5.13% | -3.63% |
| CC(C)CN1C[C@H]2CCN(c3ncccn3)CC[C@H]2S1(=O)=O | -1.59% | 20.8% | -1.01% | 12.2% | 6.39% | -15.2% | 15% | -0.732% | 6.45% | 13.6% | 118% |
| COc1ccc(CCC(=O)N2CCCC2Cn2cc(C)cn2)cc1F (stereo not given) | -2.77% | 0% | 9.15% | 2.46% | 1.27% | 4% | -2.67% | -9.57% | 1.91% | 2.35% | -12.9% |
| Cc1noc(C(C)C)c1C(=O)NCC(c1ccsc1)N(C)C (stereo not given) | -1.69% | 15.2% | 2.11% | -4.7% | -5.19% | -1.52% | 13.3% | 32.5% | 1.48% | 11.4% | -5.47% |
| CCc1nnc2n1CCN(C(=O)c1cc3ccc(F)cc3nc1C)C2 | -5.47% | 15.6% | 4.64% | 3.18% | 1.12% | -3.92% | 6.59% | -1.03% | 11.7% | 21.9% | -6.09% |
